Sampled rows, rich in hits. Any-hit rate of the full collection: about 2.3%.
Pol eta inh-1: qHTS for Inhibitors of Polymerase Eta. AID 588591, 2011. Potency, µM (doses to about 114 µM), for inactives: at the highest dose activity change, negative = inhibition, actives largely listed as inhibitors. DNA polymerase eta (Homo sapiens), Q9Y253. 390,000 tested, 1.2% active. recombinant Pol eta, fluorescent DNA replication assay; also: potency is read from the fitted curve at half-maximal effect; % is scaled to controls: 0 for no effect and ±100 for the full control effect
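Fluorescent replication assay: 50 nM final substrate added after a 15 min room-temperature compound preincubation with 10 nM enzyme. Signal taken at 0 min and again at 10 min.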
Pol beta inh: qHTS Assay for Inhibitors of DNA Polymerase Beta. P06746. Pol beta primer extension/strand displacement, fluorescence kinetic. Potency, µM (top dose mostly 114 µM), for the others: at the highest dose activity change, negative = inhibition, hits mostly inhibitors. 340,000 tested, 1.3% active. AID 485314, 2010; also: potency is read from the fitted curve at half-maximal effect; % is scaled to controls: 0 for no effect and ±100 for the full control effect
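Curves were derived by four-parameter Hill fits of normalized qHTS data. The kinetic fluorescent primer-extension read was taken at 0 and 10 min after 50 nM substrate, following a 15 min room-temperature preincubation of 10 nM enzyme with compounds.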
WRN helicase inh: qHTS for Inhibitors of WRN Helicase; Bifunctional 3'-5' exonuclease/ATP-dependent helicase WRN (Homo sapiens), Q14191; WRN helicase unwinding, fluorescent forked duplex, kinetic; Potency, µM (doses to about 114 µM), for inactives: at the top dose activity change, negative = inhibition, usual class: inhibitors; 360,000 tested, 0.46% active; AID 651768, 2012; also: potency is read from the fitted curve at half-maximal effect; % is scaled to controls: 0 for no effect and ±100 for the full control effect; nearly all actives have a fitted effect of over 55% in size
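WRN at 20 nM final preincubated with compound 15 min at room temperature; reaction started with 100 nM fluorophore/quencher forked duplex oligonucleotide and 2 mM ATP final. Unwinding followed kinetically by red fluorescence (ex 525, em 598 nm).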
Pol kappa inh-1: qHTS for Inhibitors of Polymerase Kappa; purified Pol kappa, fluorescent DNA synthesis assay, 10 min; DNA polymerase kappa (Homo sapiens), Q9UBT6; 400,000 tested, 0.53% active; Potency, µM (top dose mostly 107 µM), without a hit: at the top dose activity, negative = inhibition, usual class: inhibitors; also: potency is read from the fitted curve at half-maximal effect; % is scaled to controls: 0 for no effect and ±100 for the full control effect
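Activity was followed as the change in fluorescence between reads at 0 and 10 min after starting the reaction with 50 nM substrate. Beforehand, 10 nM polymerase had been preincubated with compound for 15 min at room temperature.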
POLI inh: qHTS for Inhibitors of Polymerase Iota | DNA polymerase iota (Homo sapiens), Q9UNA4 | Pol iota fluorescent replication assay, 10 min | Potency, µM (highest dose often 115 µM), inactives show at the top dose activity, negative = inhibition, hits mostly inhibitors | 390,000 tested, 1% active | AID 588590, 2011; also: potency is read from the fitted curve at half-maximal effect
Target sequence (Q9UNA4 whole entry, looked up): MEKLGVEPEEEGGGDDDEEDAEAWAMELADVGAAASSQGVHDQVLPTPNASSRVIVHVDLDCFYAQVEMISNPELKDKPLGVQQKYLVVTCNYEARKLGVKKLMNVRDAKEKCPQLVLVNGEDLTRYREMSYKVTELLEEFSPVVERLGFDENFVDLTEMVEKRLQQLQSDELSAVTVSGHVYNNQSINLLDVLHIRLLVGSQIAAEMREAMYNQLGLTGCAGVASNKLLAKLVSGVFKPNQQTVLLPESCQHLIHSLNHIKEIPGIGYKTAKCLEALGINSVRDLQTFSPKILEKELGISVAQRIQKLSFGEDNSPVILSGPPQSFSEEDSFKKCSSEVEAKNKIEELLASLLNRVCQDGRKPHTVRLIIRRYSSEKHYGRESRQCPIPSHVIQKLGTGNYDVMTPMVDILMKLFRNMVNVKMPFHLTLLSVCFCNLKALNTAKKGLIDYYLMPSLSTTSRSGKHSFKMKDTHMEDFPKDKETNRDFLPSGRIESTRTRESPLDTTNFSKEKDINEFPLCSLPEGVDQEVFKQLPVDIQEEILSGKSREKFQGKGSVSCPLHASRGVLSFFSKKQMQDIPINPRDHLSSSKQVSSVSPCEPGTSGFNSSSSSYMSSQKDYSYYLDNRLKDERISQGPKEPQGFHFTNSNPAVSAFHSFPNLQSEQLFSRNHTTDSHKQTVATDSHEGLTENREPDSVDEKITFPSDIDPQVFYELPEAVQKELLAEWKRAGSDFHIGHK
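Fluorescent replication assay read twice, at 0 min and 10 min after adding 50 nM (final) substrate. Enzyme (10 nM) and compounds were first incubated 15 min at room temperature; enzyme-free buffer wells were negative controls.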
TbPGK inh: qHTS for inhibitors of Phosphogylcerate Kinase: Hit Validation Screen; shares compounds with Pol kappa inh-1; TbPGK coupled GAPDH assay, Kinase-Glo luminescence; Potency, µM (series often up to 57.5 µM), inactives show top-dose activity change, negative = inhibition, actives largely listed as inhibitors; 500 tested, 79% active; also: potency is read from the fitted curve at half-maximal effect; % is scaled to controls: 0 for no effect and ±100 for the full control effect; nearly all actives have a fitted effect of over 65% in size
Pol iota confirm: qHTS for Inhibitors of Polymerase Iota: Confirmatory Assay for Cherry-picked Compounds | 1,500 tested, 77% active | Pol iota primer extension, TAMRA/BHQ fluorescence | shares compounds with Pol kappa inh-1 | AID 720496, 2013 | Potency, µM, hits mostly inhibitors; also: potency is read from the fitted curve at half-maximal effect
GALK confirm: Confirmation Assay for Inhibitors of Human Galactokinase (GALK) | shares compounds with Pol eta inh-1 | purified GALK, Kinase-Glo ATP depletion luminescence | Potency, µM (top dose mostly 115 µM), for inactives: at the highest dose activity, negative = inhibition, hits mostly inhibitors | 150 tested, 70% active
Redox cycling: Confirmatory Assay for Inhibitors of Human Galactokinase (GALK): Phenol-HRP redox assay counterscreen | shares compounds with Pol eta inh-1 | Phenol red-HRP H2O2 redox cycling, absorbance 600 nm | 150 tested, 40% active | AID 2035, 2009 | Potency, µM (series often up to 115 µM), for the others: top-dose activity change, negative = H2O2 signal, most hits filed as inhibitors
HEK293 viability: Secondary Assay for Inhibitors of Human Galactokinase (GALK): HEK-293 Cell Viability Assay; shares compounds with Pol eta inh-1; HEK-293 viability, ATP luminescence (CellTiter-Glo), 24/48 h; Potency, µM (series often up to 46.1 µM), for inactives: at the highest dose activity change, negative = cytotoxicity, most hits filed as inhibitors; 170 tested, 10% active; AID 2547, 2010; also: potency is read from the fitted curve at half-maximal effect; % is scaled to controls: 0 for no effect and ±100 for the full control effect
Pol kappa inh-2: qHTS for Inhibitors of Polymerase Kappa: Confirmatory Assay for Cherry-picked Compounds | shares compounds with Pol eta inh-1 | purified Pol-kappa, fluorescent strand-displacement substrate | Potency, µM, usual class: inhibitors | 920 tested, 76% active | AID 720501, 2013; also: potency is read from the fitted curve at half-maximal effect
Pol eta inh-2: qHTS for Inhibitors of Polymerase Eta: Confirmatory Assay for Cherry-picked Compounds. 2,600 tested, 64% active. Pol eta primer extension, TAMRA/BHQ fluorescence, 10 min. Potency, µM, most hits filed as inhibitors. shares compounds with Pol eta inh-1; also: potency is read from the fitted curve at half-maximal effect
Numbers without * were called inactive; ? = inconclusive; / = no result given; [ ] = another dose, or the depositor's remark. Calls follow the shape of the dose curve; as a rule, active = well fitted curve in the direction sought with a large enough effect; inconclusive = small, poorly fitted or top-dose-only effect, or another doubt; inactive = no such curve, though single readings can be large; an effect the other way counts as inactive or inconclusive.

SMILES | Pol eta inh-1 | Pol beta inh | WRN helicase inh | Pol kappa inh-1 | POLI inh | Pol iota confirm | Pol eta inh-2 | others
O=C1c2ccccc2C(=O)c2c1ccc(O)c2O | ? | / | ? | ? | -19% | ? | 76* | TbPGK inh=?
Cc1cccc(-c2nc(CCNC(=O)c3ccccc3Br)cs2)c1 | -18% | 2% | / | -1%[60.1 µM] | 11% | / | /
Cc1cc(C)cc(NC(=O)CCn2cnc3ccccc3c2=O)c1 | 7% | ? | / | -8%[60.1 µM] | -26% | / | /
Cc1c(C)c2cc(Cl)c(O)c(CN(C)C)c2oc1=O | -1% | 6% | -1% | -8% | 0% | / | /
COc1ccc(S(=O)(=O)Nc2cc(SCC(=O)O)c(O)c3ccccc23)cc1 | 7.9µM* | ? | 79µM* | -17% | 4µM* | ? | ?
Cc1ccc(CN2CCOCCS2(=O)=O)cc1 | / | / | / | -13% | 21% | / | /
COc1ccc(CCN2CCC[C@H](CN3CCc4cc(OC)c(OC)cc4CC3=O)C2)cc1OC | / | / | / | 10%[60.1 µM] | / | / | /
O=C1C(=O)c2ccc(-c3ccccc3)cc2-c2ccccc21 | 5.6µM* | 13% | -1%[11.6 µM] | -5% | 2% | ? | 30* | GALK confirm=6µM*;Redox cycling=3µM*;HEK293 viability=7.9µM*
O=C(CCN1C(=O)/C(=C\C=C\c2ccccc2)SC1=S)Nc1ccc(C(=O)O)cc1 | 28µM* | 20µM* | 56µM* | ? | ? | 27* | 85*
CCOC(=O)Cc1ccc(NC(=O)Nc2cccc(OCc3cc(=O)n4cc(C)ccc4n3)c2)cc1 | -8% | 15% | / | -5%[60.1 µM] | 2% | / | /
O=C(O)C1CC(c2ccccc2)=NO1 (centres undefined) | 0% | 3% | -3% | -2% | 10% | / | /
COC(=O)c1cc(C)nc2c1C(=O)C(=O)C=C2N1CCOCC1 | 4.5µM* | -8% | ? | -10% | 1.3µM* | 6* | 5.4* | TbPGK inh=4.6µM*;GALK confirm=5.3µM*;Redox cycling=2.7µM*;HEK293 viability=8.9µM*
O=C1NC(=O)/C(=C/c2ccc(-c3cccc([N+](=O)[O-])c3)o2)S1 | 22µM* | 1% | 32µM* | -2% | ? | / | ? | TbPGK inh=18µM*
CN1CCCc2cc(/C=C/c3ccnc4ccccc34)ccc21 | / | / | / | 1% | 11% | / | /
O=C(Cn1c(=O)nc(-c2ccccc2)c2ccccc21)NCc1ccccc1Cl | -14% | 24% | / | -12%[60.1 µM] | 13% | / | /
NCC(=O)N[C@@H](CCCN=C(N)N)C(=O)NCC(=O)N[C@@H](CCC(=O)O)C(=O)N[C@@H](CO)C(=O)O | / | / | / | 14%[60.1 µM] | / | / | /
O=C(O)C(C(=O)/C=C/c1ccco1)=C1SCCS1 | 8.9µM* | 25µM* | ? | 45µM* | 4µM* | 53* | 48*
CCc1nnc(NC(=O)C(=O)c2cc(C)n(-c3ccccc3)c2C)s1 | 50µM* | 15% | / | -5% | -21% | ? | 85* | Pol kappa inh-2=13*
O=C(COc1ccccc1C(=O)OCC(=O)Nc1cccc2ccccc12)Nc1ccc(Br)cc1 | / | / | / | 8% | 10% | / | /
COc1cc(-c2ccc(Nc3ccccc3C(=O)O)c(OC)c2)ccc1Nc1ccccc1C(=O)O | 10µM* | ? | 32µM* | 32µM* | 7.9µM* | 67* | 30* | Pol kappa inh-2=19*
N#Cc1c(N2CCCC2)nc(N)c2c(N)nc(N3CCCC3)cc12 | 2.8µM* | ? | -2%[11.6 µM] | -16% | 2.5µM* | 38* | 60* | GALK confirm=2.1µM*;Redox cycling=1.9µM*;HEK293 viability=-2%
CC(C)(C)c1ccc(-c2nc(SCC(=O)Nc3ccc(Cl)cc3)[nH]c(=O)c2C#N)cc1 | 28µM* | 79µM* | / | ? | 45µM* | ? | ? | Pol kappa inh-2=?
CC(=O)Nc1ccc2c(COC(=O)CC3Sc4ccccc4NC3=O)cc(=O)oc2c1 (centres undefined) | 20µM* | 7.9µM* | ? | 35µM* | ? | 60* | 48*
O=C(NN=C1CCN(Cc2ccccc2)CC1)c1ccccc1O | -1% | 18% | -5% | -3% | 116% | / | /
O=c1c(OC2OC(CO)C(O)C(O)C2OC2OC(CO)C(O)C(O)C2O)c(-c2ccc(O)cc2)oc2cc(O)cc(O)c12 (centres undefined) | 11µM* | 22µM* | -10%[11.6 µM] | 50µM* | 28µM* | ? | ?
Cc1cccc(NC(=O)Cn2nc(-c3ccccc3)c3cnc4ccccc4c32)c1 | -13% | 31% | / | 0% | 11% | / | /
O=C(Cn1ncc2c3ccccc3n(Cc3ccc(Cl)cc3)c2c1=O)NCCCc1ccccc1 | -18% | ? | / | -7% | 29% | / | /
N#Cc1c(NC(=O)/C=C/C(=O)O)sc2c1CCN(Cc1ccccc1)C2 | 28µM* | 32µM* | -8%[11.6 µM] | 7% | -27% | 47* | 48* | Pol kappa inh-2=24*
NS(=O)(=O)c1ccc(NC(=O)C2Cc3ccccc3CN2C(=O)c2ccco2)cc1 (centres undefined) | 20µM* | 28µM* | ? | 79µM* | 20µM* | ? | 67*
